# Laboratory results as given in PubChem BioAssay (NCI).
# This is part of a sample that, as a whole, favours compounds with a hit. Of some 83,000 tested, about 20% had one in any assay.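 96-well plates, one dose, 48 hours. Percent growth reported; active if below 10.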 Values without a mark were called inactive. The source made the active and inactive calls.
# Test system: DU-145 prostate
# Test: NCI-60 one-dose screen, 48 h (100 = growth as untreated, 0 = no growth, -100 = all killed)
# Conditions: 10 µM unless noted
row,Compound,growth
1,C[C@H](c1nc2ccc(C#N)cc2[nH]1)[C@H]1CC[C@H]2[C@@H]3CCC4=CC(=O)CC[C@]4(C)[C@H]3CC[C@]12C,68.9%
2,O=c1cc(C(F)(F)F)c2cc(-c3cc4ccccc4c(=O)o3)c(O)cc2o1,96.5%
3,Nc1ccc(-c2ccncc2)cc1NC(=O)N1CCCC1,105%
4,COc1cccc(-c2cn3nc(-c4cn(C)c5ccccc45)sc3n2)c1,106%
5,CC(C)(C)c1ccc(S(=O)(=O)Oc2ccc(-c3sc4cc(OS(=O)(=O)c5ccc(C(C)(C)C)cc5)ccc4c3C(=O)c3ccc(OCCN4CCCCC4)cc3)cc2)cc1,114%
6,CCN(CC)CCn1c2ccc(OC)cc2c2sc3cc(O)ccc3c(=O)c21,42.7%
7,C=C1C(=O)O[C@H]2[C@H]1CC/C(COC(=O)NCc1ccc(Cn3c(=O)sn(-c4ccc(I)cc4)c3=O)cc1)=C\CC[C@@]1(C)O[C@@H]21,47.9%
8,O=C(Nc1nc(Cl)nc(Nc2ccc(N3CCOCC3=O)cc2)n1)c1ccc(Cl)s1,104%
9,COc1cc(OC)c2c(=O)c3c(CC=C(C)C)cc(OC)c(O)c3oc2c1,85%
10,O=S(=O)(Nc1cc(Sc2nc3ccccc3s2)c(O)c2ccccc12)c1ccc2ccccc2c1,101%
11,Nc1cccc(-c2ccc(COc3ccc(CC4SC(=O)NC4=O)cc3)cc2)c1 (stereo not drawn),83.2%
12,COc1ccc(-c2nc(SCC(=O)Nc3nc4ccc(C)cc4s3)[nH]c(=O)c2C#N)cc1OC,114%
13,C=C1C(=O)O[C@@H]2C3C(=C(C)CC[C@@H]12)CC1O[C@]13C (stereo partly drawn),52.9% [6.75 µM]
14,COc1cccc(CNc2c3ccccc3nc3ccccc23)c1OC,41.7%
15,Nc1c(Cl)cc(/C=C2\C=Cc3ccccc32)cc1Cl,97.8%
16,CSc1ccc2c3c(n(C[C@H](O)CO)c(=O)c2c1)-c1ccccc1C3=O,22%
17,COc1cc(-c2ccc[nH]2)[nH]c1/C=C1\N=C(C)C(CC(=O)OCC(C)(C)C)=C1C,-73.9% (active)
18,Brc1ccc(Nc2nc(Nc3cnc4ccccc4c3)c3[nH]cnc3n2)cc1,81.3%
19,CS(=O)(=O)Nc1cc(-c2ccc3ncnc(Nc4ccc(F)c(Cl)c4)c3c2)ccc1Cl,39.8%
20,CSc1ccc2c3c(n(CCCn4ccnc4)c(=O)c2c1)-c1ccccc1C3=O,28.5%

row,Compound,growth
1,O=C(/C=C/c1cn(-c2ccccc2)nc1-c1ccccc1)CCC(=O)NO,112%
2,O=C(/C=C/c1ccccc1)c1cccc2ccccc12,15.6%
3,CCOC(=O)/C=C1\S/C(=N\Nc2cc(=O)[nH]c3ccc(Br)cc23)N(c2ccccc2)C1=O,85.2%
4,CC(=O)c1ccc(-n2cc(CN3CCN(c4cc5c(cc4F)c(=O)c(C(=O)O)cn5C4CC4)CC3)nn2)cc1,104%
5,CS(=O)(=O)Nc1cc(-c2ccc3ncnc(Nc4ccc(OCc5ccccn5)c(Cl)c4)c3c2)cnc1Cl,16.5%
6,COc1ccc2c(c1)c(-c1nc(-c3ccc4ccccc4c3)cs1)cn2C,103%
7,CCOC(=O)c1c(C)nc2ccccc2c1/C=C/c1ccc(F)cc1,89.6%
8,CC1(C)N=C(N)N=C(N)N1c1ccc(S(=O)(=O)Nc2nccs2)cc1,103%
9,COC(=O)c1sccc1-c1cc(O)c(C(=O)Nc2ccccc2)s1,99.1%
10,CCOC(=O)NC(=S)n1oc(=O)c2ccccc21,106%
11,O=C1CCC(C(=O)N/N=C/c2cc(F)ccc2F)N1 (stereo not drawn),110%
12,COc1ccccc1/C=C/C(=O)Nc1ccc(F)cc1,98.6%
13,COc1ccc(/C=N/Nc2c3ccccc3nc3ccccc23)cc1,90.4%
14,O=[N+]([O-])c1ccccc1Sc1ccccc1[N+](=O)[O-],104%
15,C[C@@H]1CN(c2cnc(C(=O)Nc3cc(F)cc4cccnc34)cn2)C[C@H](C)N1,84.1%
16,CC1(C)CC[C@]23CC[C@]4(C)[C@H](CC[C@@H]5[C@@]6(C)C/C(=C/O)C(=O)C(C)(C)[C@@H]6CC[C@]54C)[C@H]2[C@H]1OC3,115%
17,c1cc(OCCCCCOc2cccc(-c3nc4ccccc4[nH]3)c2)cc(-c2nc3ccccc3[nH]2)c1,33.2%
18,O=CN1N=C(c2cccc(Nc3ccnc4cc(Cl)ccc34)c2)CC1c1ccc(Cl)cc1 (stereo not drawn),23.8%
19,COc1ccc(/C=C2\c3cc(OC)c(OC)c(OC)c3CC[C@@H]2O)cc1F,19.5%

# Test system: K-562 leukemia
# Test: as above
# Conditions: 10 µM unless noted
row,Compound,growth
1,C[C@H](c1nc2ccc(C#N)cc2[nH]1)[C@H]1CC[C@H]2[C@@H]3CCC4=CC(=O)CC[C@]4(C)[C@H]3CC[C@]12C,40.8%
2,O=c1cc(C(F)(F)F)c2cc(-c3cc4ccccc4c(=O)o3)c(O)cc2o1,50%
3,Nc1ccc(-c2ccncc2)cc1NC(=O)N1CCCC1,102%
4,COc1cccc(-c2cn3nc(-c4cn(C)c5ccccc45)sc3n2)c1,48%
5,CC(C)(C)c1ccc(S(=O)(=O)Oc2ccc(-c3sc4cc(OS(=O)(=O)c5ccc(C(C)(C)C)cc5)ccc4c3C(=O)c3ccc(OCCN4CCCCC4)cc3)cc2)cc1,103%
6,CCN(CC)CCn1c2ccc(OC)cc2c2sc3cc(O)ccc3c(=O)c21,6.38% (active)
7,C=C1C(=O)O[C@H]2[C@H]1CC/C(COC(=O)NCc1ccc(Cn3c(=O)sn(-c4ccc(I)cc4)c3=O)cc1)=C\CC[C@@]1(C)O[C@@H]21,7.33% (active)
8,O=C(Nc1nc(Cl)nc(Nc2ccc(N3CCOCC3=O)cc2)n1)c1ccc(Cl)s1,64.2%
9,COc1cc(OC)c2c(=O)c3c(CC=C(C)C)cc(OC)c(O)c3oc2c1,61.4%
10,O=S(=O)(Nc1cc(Sc2nc3ccccc3s2)c(O)c2ccccc12)c1ccc2ccccc2c1,-35.7% (active)
11,Nc1cccc(-c2ccc(COc3ccc(CC4SC(=O)NC4=O)cc3)cc2)c1 (stereo not drawn),21.6%
12,COc1ccc(-c2nc(SCC(=O)Nc3nc4ccc(C)cc4s3)[nH]c(=O)c2C#N)cc1OC,94.4%
13,C=C1C(=O)O[C@@H]2C3C(=C(C)CC[C@@H]12)CC1O[C@]13C (stereo partly drawn),49.6% [6.75 µM]
14,COc1cccc(CNc2c3ccccc3nc3ccccc23)c1OC,15.5%
15,Nc1c(Cl)cc(/C=C2\C=Cc3ccccc32)cc1Cl,100%
16,CSc1ccc2c3c(n(C[C@H](O)CO)c(=O)c2c1)-c1ccccc1C3=O,20.7%
17,COc1cc(-c2ccc[nH]2)[nH]c1/C=C1\N=C(C)C(CC(=O)OCC(C)(C)C)=C1C,-42.9% (active)
18,Brc1ccc(Nc2nc(Nc3cnc4ccccc4c3)c3[nH]cnc3n2)cc1,79.7%
19,CS(=O)(=O)Nc1cc(-c2ccc3ncnc(Nc4ccc(F)c(Cl)c4)c3c2)ccc1Cl,39.4%
20,CSc1ccc2c3c(n(CCCn4ccnc4)c(=O)c2c1)-c1ccccc1C3=O,35.6%

row,Compound,growth
1,O=C(/C=C/c1cn(-c2ccccc2)nc1-c1ccccc1)CCC(=O)NO,99.6%
2,O=C(/C=C/c1ccccc1)c1cccc2ccccc12,10.6%
3,CCOC(=O)/C=C1\S/C(=N\Nc2cc(=O)[nH]c3ccc(Br)cc23)N(c2ccccc2)C1=O,13.4%
4,CC(=O)c1ccc(-n2cc(CN3CCN(c4cc5c(cc4F)c(=O)c(C(=O)O)cn5C4CC4)CC3)nn2)cc1,101%
5,CS(=O)(=O)Nc1cc(-c2ccc3ncnc(Nc4ccc(OCc5ccccn5)c(Cl)c4)c3c2)cnc1Cl,21.1%
6,COc1ccc2c(c1)c(-c1nc(-c3ccc4ccccc4c3)cs1)cn2C,67.7%
7,CCOC(=O)c1c(C)nc2ccccc2c1/C=C/c1ccc(F)cc1,50%
8,CC1(C)N=C(N)N=C(N)N1c1ccc(S(=O)(=O)Nc2nccs2)cc1,98.9%
9,COC(=O)c1sccc1-c1cc(O)c(C(=O)Nc2ccccc2)s1,91.6%
10,CCOC(=O)NC(=S)n1oc(=O)c2ccccc21,112%
11,O=C1CCC(C(=O)N/N=C/c2cc(F)ccc2F)N1 (stereo not drawn),97.1%
12,COc1ccccc1/C=C/C(=O)Nc1ccc(F)cc1,84.8%
13,COc1ccc(/C=N/Nc2c3ccccc3nc3ccccc23)cc1,87.9%
14,O=[N+]([O-])c1ccccc1Sc1ccccc1[N+](=O)[O-],97.5%
15,C[C@@H]1CN(c2cnc(C(=O)Nc3cc(F)cc4cccnc34)cn2)C[C@H](C)N1,28.5%
16,CC1(C)CC[C@]23CC[C@]4(C)[C@H](CC[C@@H]5[C@@]6(C)C/C(=C/O)C(=O)C(C)(C)[C@@H]6CC[C@]54C)[C@H]2[C@H]1OC3,105%
17,c1cc(OCCCCCOc2cccc(-c3nc4ccccc4[nH]3)c2)cc(-c2nc3ccccc3[nH]2)c1,9.81% (active)
18,O=CN1N=C(c2cccc(Nc3ccnc4cc(Cl)ccc34)c2)CC1c1ccc(Cl)cc1 (stereo not drawn),15.8%
19,COc1ccc(/C=C2\c3cc(OC)c(OC)c(OC)c3CC[C@@H]2O)cc1F,13.4%
